Here are results for 40 compounds from PubChem BioAssay (Tox21).

SMILES strings stand for the structures. Inconclusive results are not listed. Calls of active or inactive are those of the source. The call rests on the fitted dose curve; in most records, active means well fitted activation curve with a large enough effect in the repeat runs; inconclusive means weak or mixed curves; inactive means flat fitted curve, though single readings scatter.
On the % scale 0 is the no-effect control and ±100 the full control effect; potency means the concentration at half of the fitted maximal effect.

This assay can be described thus: A CellTox Green Cytotoxicity Assay to monitor cytotoxicity in HepG2 cells - 40 hour (AID 1224879). Further: nearly all actives have a fitted effect of over 40% in size. The settings on record: CellTox Green fluorescence; series mostly up to 76.8 µM; cytotoxicity increase: at the top concentration. The text has this:
National Center for Advancing Translational Sciences [NCATS]
NIH Chemical Genomics Center [NCGC]
U.S. Environmental Protection Agency [EPA]
National Institutes of Environmental Health Sciences [NIEHS]
National Toxicology Program [NTP]
Cell-based models are critical for drug discovery. Determining the natural cytotoxic effects resulting from test compounds is an essential research activity. A CellTox Green Cytotoxicity Assay to monitor cytotoxicity in real time of continues cell culture during 40 hours of the compound treatment was used to screen Tox21 10K library compounds in HepG2 cells. CellTox Green Cytotoxicity Assay is a nonlytic, homogeneous, biofluorescent method to measure cytotoxicity in cell culture after experimental manipulation. The assay system uses a proprietary asymmetric cyanine dye that is excluded from viable cells but preferentially stains the dead cell's DNA. […] Viable cells produce no appreciable increases in fluorescence. Therefore, the fluorescence signal produced by the binding interaction with dead cell DNA is proportional to cytotoxicity.
The mixture of HepG2 cell suspension and reagents were dispensed at 600cells/6 ul/well in 1536-well tissue culture treated black solid bottom plates using a Multidrop dispenser. After the assay plates were incubated at a 37 C/5% CO2 incubator for 5 hours, 23 nL of compounds dissolved in DMSO, positive and negative controls was transferred to the assay plate by a pintool work station. The plates were incubated at 37 C for 40 hours. The fluorescence intensity were measured at 0h, 8h, 16h, 24h, 32h and 40h time points using ViewLux plate reader during compound treatment.
As for `CC(C)(C)C(=O)C(Cl)Cl`, the “cytotoxicity increase” value is -8.94% (inactive).

As for `CCCCCCCCSC(=O)Oc1cc(Cl)nnc1-c1ccccc1`, the “cytotoxicity increase” value is -18.9% (inactive).

For `NCCOS(=O)(=O)O`, the “cytotoxicity increase” value was -5.62% (inactive).

For the compound `O=C(O)C(Cl)Br` (stereo not given), the “cytotoxicity increase” value was -0.353% (inactive).

Take `Brc1c(Br)c(Br)c(Br)c(Br)c1Br`: the cytotoxicity increase was -0.0521% [at 6.97 µM] (inactive).

In the case of `CCNc1nc(Cl)nc(NC(C)(C)C)n1`, the “cytotoxicity increase” value is 1.69% (inactive).

Consider `COc1ccccc1OC`, for which the “cytotoxicity increase” value is -0.598% (inactive).

As for `ClCC1CO1` (stereo not given), the “cytotoxicity increase” value was -0.441% (inactive).

For the compound `CCN[C@@H](C)Cc1cccc(C(F)(F)F)c1`, the “cytotoxicity increase” value is -19.5% [at 35.3 µM] (inactive).

Take `C=CC=O`: the “cytotoxicity increase” value is 11.4% (inactive).

Consider `Clc1cc2c(cc1Cl)Oc1cc(Cl)c(Cl)cc1O2`, for which the Potency is 26.8 nM (active).

Take `CCOC1Oc2ccc(OS(C)(=O)=O)cc2C1(C)C` (stereo not given): the “cytotoxicity increase” value is 0.306% (inactive).

Consider `CCN(CCO)CCO`, for which the “cytotoxicity increase” value was -9.1% (inactive).

As for `O=C/C=C/c1ccco1`, the “cytotoxicity increase” value is -7.82% (inactive).

With `ClCCCCCCCl`, the “cytotoxicity increase” value is -8.41% (inactive).

On to `Oc1ccc(Cc2ccc(O)cc2)cc1`, for which the “cytotoxicity increase” value is 1.14% (inactive).

With `CCOP(=S)(OCC)Oc1ccc(Cl)cc1Cl`, the “cytotoxicity increase” value is 6.02% (inactive).

With `Clc1ccc(C(Cl)(Cl)Cl)cn1`, the “cytotoxicity increase” value was 11.4% (inactive).

As for `CC(C)(C)C(=O)Cl`, the “cytotoxicity increase” value is -5.98% (inactive).

For `O=P(O)(O)c1ccccc1`, the “cytotoxicity increase” value is -16.1% (inactive).

`CN(C)CCN(C)C`: the “cytotoxicity increase” value was 2.04% (inactive).

With `CCCCCCC(=O)CCCCCC/C=C/C[C@@H](O)[C@H](O)[C@@](N)(CO)C(=O)O`, the cytotoxicity increase was -21.5% [at 15.8 µM] (inactive).

Regarding `CCOC(=O)C(SP(=S)(OC)OC)c1ccccc1` (stereo not given), the “cytotoxicity increase” value was -9.71% (inactive).

With `c1cncc([C@@H]2CCCCN2)c1`, the “cytotoxicity increase” value was 13.1% (inactive).

In the case of `CCOc1cc(OP(=S)(OC)OC)nc(CC)n1`, the “cytotoxicity increase” value was 10.4% (inactive).

Consider `O=C(O)C(F)(F)C(F)(F)C(F)(F)C(F)(F)C(F)(F)C(F)(F)F`, for which the “cytotoxicity increase” value was -7.12% (inactive).

For the compound `NC(=O)OCCCc1ccccc1`, the “cytotoxicity increase” value was -2.45% [at 35.3 µM] (inactive).

For `CC(Cc1ccccc1)NCCn1cnc2c1c(=O)n(C)c(=O)n2C` (stereo not given), the “cytotoxicity increase” value is -7.18% (inactive).

Regarding `CCOC(=O)COc1ccc(Cl)cc1Cl`, the “cytotoxicity increase” value was -2.31% (inactive).

For the compound `O=c1[nH]c2ccccc2o1`, the “cytotoxicity increase” value is 6.68% (inactive).

Consider `O=C(Cl)CCl`, for which the “cytotoxicity increase” value is -0.087% (inactive).

In the case of `COC(=O)c1ccccc1CS(=O)(=O)NC(=O)Nc1nc(OC)cc(OC)n1`, the “cytotoxicity increase” value is -0.243% (inactive).

With `C1CN2CCC1CC2`, the “cytotoxicity increase” value is -9.01% [at 35.3 µM] (inactive).

Turning to `CC(C)(C1CCC(O)CC1)C1CCC(O)CC1` (stereo not given), the “cytotoxicity increase” value is 13.2% (inactive).

As to `C=CC(=O)OCCN(C)C`, the “cytotoxicity increase” value was -0.346% (inactive).

Regarding `C=C(C)[C@H]1CN[C@H](C(=O)O)[C@H]1CC(=O)O`, the “cytotoxicity increase” value was -5.47% [at 35.3 µM] (inactive).

In the case of `CCC(=O)c1ccc(Cl)cc1`, the “cytotoxicity increase” value is 1.68% (inactive).

Turning to `c1ccc2c(c1)CCNC2`, the “cytotoxicity increase” value was 4.77% (inactive).

As for `CCN(CC)C1CCCCC1`, the “cytotoxicity increase” value is -1.41% (inactive).

On to `C=CCCC#N`, for which the “cytotoxicity increase” value was -1.8% (inactive).
